HT1080-NT tox: kills 2HG-producing HT-1080-NT fibrosarcoma cells; Potency, µM (titrated, usually from 46.1 µM), inactives show at the top dose activity, negative = less viability, usual class: cytotoxic; hit rate 1.6% among 360,000; HT-1080-NT fibrosarcoma viability, CellTiter-Glo ATP luminescence, 48 h;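 further: NT is the 2HG producing partner of a matched IDH1 knockdown line; 0% = DMSO-treated cells and -100% = media-only wells without cells; nearly all actives have a fitted effect of over 55% in size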
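Luminescent CellTiter-Glo readout after 48 hours of compound exposure at 37 degrees C defined viability of HT-1080-NT cells. Activity was normalized to DMSO wells and cell-free media wells; concentration-response curves were fitted and assigned curve classes.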
TDP1 cell CPT: DT40-hTDP1 cell growth loss with CPT. chicken DT40 Tdp1-/-;hTDP1 cells + 20 nM CPT, ATP luminescence, 48 h. Potency, µM (titrated, usually from 46.2 µM), without a hit: at the highest dose activity change, negative = growth inhibition, actives largely listed as inhibitors. hit rate 12% among 420,000. AID 686979; further: nearly all actives have a fitted effect of over 55% in size
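Chicken DT40 Tdp1-/- cells stably complemented with human TDP1 were seeded at 400 cells/well in medium containing 20 nM camptothecin, exposed to pin-transferred compounds, and grown at 37 °C for at least 48 hr. Viability was read as ATP luminescence.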
KB-V1 MDR tox: kills drug-selected multidrug resistant KB-V1 cells. Potency, µM (top dose mostly 46.1 µM), hits mostly cytotoxic. AID 1347076. hit rate 3.4% among 400,000. KB-V1 MDR cells viability, CellTiter-Glo, 72 h; further: nearly all actives have a fitted effect of over 60% in size
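Readout: CellTiter-Glo luminescence, 10 min after addition. Cells: KB-V1 MDR subline, 72 h at 37 degrees C with compound. Analysis: corrected, normalized data fitted to concentration-effect curves.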
KB-3-1 tox: kills parental KB-3-1 adenocarcinoma cells; Potency, µM (titrated, usually from 46.1 µM), hits mostly cytotoxic; KB-3-1 viability, CellTiter-Glo ATP luminescence, 72 h; hit rate 1.4% among 400,000; AID 1347075; further: nearly all actives have a fitted effect of over 60% in size
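Cells are dispensed, compounds pinned in, plates held at 37 °C for 72 h, then CellTiter-Glo is added and luminescence read after 10 minutes. Cell line: parental KB-3-1 in phenol-red-free DMEM, 10% FBS.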
HT1080 IDH1KD tx: HT-1080 IDH1 knockdown cell toxicity (counter line); HT-1080 IDH1 knockdown viability, ATP luminescence, 48 h; Potency, µM (titrated, usually from 46.1 µM), inactives show top-dose activity, negative = toxicity, hits mostly cytotoxic; hit rate 2% among 360,000; AID 686971;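 further: 0% = DMSO wells and -100% = cell-free medium wells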
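In this qHTS, HT-1080 cells depleted of IDH1 are exposed for 48 h at 37 °C to compound titrations. Toxicity is scored from CellTiter-Glo luminescence, with DMSO as full viability and medium alone as none.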
TDP1 cell noCPT: qHTS for Inhibitors of human tyrosyl-DNA phosphodiesterase 1 (TDP1): qHTS in cells in absence of CPT | DT40 Tdp1-/- hTDP1 cells, no CPT, ATP luminescence, 48 h | Potency, µM (highest dose often 46.2 µM), without a hit: at the top dose activity change, negative = growth inhibition, hits mostly inhibitors | hit rate 15% among 420,000; further: nearly all actives have a fitted effect of over 55% in size
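Chicken DT40 Tdp1-/- cells complemented with human TDP1, screened without camptothecin (DMSO vehicle only), 400 cells/well. Compounds pin-transferred, cells incubated at 37 °C for at least 48 hr. Growth read as ATP-dependent luminescence (CellTiter-Glo, 30 min at RT).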
The depositor's hits bear a star; i = inactive; ? = inconclusive; . = not tested or not shown. An excerpt weighted towards active compounds, which were near 19% of everything screened. The call rests on the fitted dose curve; in most records, active means well fitted curve in the direction sought with a large enough effect; inconclusive means small, poorly fitted or top-dose-only effect, or another doubt; inactive means no such curve, though single readings can be large; an effect the other way counts as inactive or inconclusive. Unless noted, on the % scale 0 is the no-effect control and ±100 the full control effect; potency means the concentration at half of the fitted maximal effect.

SMILES | HT1080-NT tox | TDP1 cell CPT | KB-V1 MDR tox | KB-3-1 tox | HT1080 IDH1KD tx | TDP1 cell noCPT
CCOC(=O)c1nc(C)sc1-c1ccnn1S(=O)(=O)c1ccc(C)cc1 | 4% | -11% | ? | i | -13% | ?
O=C(NCc1ccco1)c1c2c(nc3ccccc13)CCC2 | 5% | 15µM* | i | ? | 9% | 21µM*
OCCN(CCO)c1ccc(/C=C/c2ccnc3ccccc23)cc1 | . | 8.9µM* | 13µM* | ? | . | 14µM*
COCCCn1c(-c2ccccc2)nc2ccccc2c1=O | 2% | ? | i | i | -2% | ?
O=C(CSc1nnc(-c2cccc(S(=O)(=O)N3CCCCC3)c2)o1)NCCC1=CCCCC1 | -4% | ? | i | i | -8% | ?
CCn1c(COc2ccccc2)nnc1SCC(=O)Nc1cc(OC)ccc1OC | -4% | ? | 13µM* | i | -10% | ?
Cc1cccc(C2CC3(CC(C)(C)NC(=S)N3)Oc3cc(O)ccc32)c1 (configuration not stated) | -7% | 21µM* | i | i | -12% | 13µM*
O=C(c1ccc(CS(=O)(=O)c2cccc(C(F)(F)F)c2)o1)N1CCN(c2ccccn2)CC1 | 1% | ? | 18µM* | i | -4% | ?
COCc1cc(C)nc2sc(C(=O)Nc3ccccc3OC)c(N)c12 | -6% | ? | i | i | -5% | ?
COc1ccc(CCN2C(=O)COc3ccccc3C2C(=O)Nc2ccc3c(c2)OCCO3)cc1OC (configuration not stated) | 14% | ? | i | i | 10% | 21µM*
COc1ccccc1CN1CCN(S(=O)(=O)c2ccc(C)cc2)CC1 | 2% | 4% | i | i | -7% | 3%
CCOC(=O)C1C2C=CC3(CN(Cc4cccs4)C(=O)C13)O2 (configuration not stated) | 20% | ? | i | i | 25% | 21µM*
COc1cc(OC)cc(C2=Cc3ccc(OC)cc3C(CC(C)=O)N2c2ccc(-c3cccs3)cc2)c1 (configuration not stated) | -2% | 21µM* | i | 7.3µM* | -12% | 8.2µM*
Cc1cc(F)ccc1NC(=O)CS(=O)(=O)c1cccc2nsnc12 | . | 11% | i | i | . | -11%
CC1Oc2ccccc2N(CC(=O)N2CCc3ccccc32)C1=O (configuration not stated) | -3% | -11% | 15µM* | i | -3% | -30%
Cc1nn(C)c(C)c1NS(=O)(=O)c1ccccc1Cl | -3% | -10% | i | i | -3% | 7%
O=C1C=CC(=NN=C(c2ccccc2)c2ccccc2)C=C1 | ? | ? | i | i | ? | -27%
CCN(Cc1ccccc1)S(=O)(=O)c1cc(C(=O)c2c(N)n(C)c(=O)n(C)c2=O)ccc1OC | -11% | ? | i | i | -1% | 29µM*
CC(C)CCn1c(=O)c2ccccc2n2c(=S)[nH]nc12 | -20% | -23% | ? | i | -13% | ?
COc1ccc(OC)c(CNc2sc3c(c2C(=O)Nc2cc(OC)ccc2OC)CCCC3)c1 | . | ? | i | i | . | ?
Cc1nc(Nc2ccc(S(N)(=O)=O)cc2)sc1-c1ccccc1 | ? | ? | i | i | ? | 18µM*
COC(=O)N1CCC2(CCCN(C(=O)Nc3cccc(F)c3)C2)CC1 | . | 0% | . | . | . | -4%

Bioassay records: PubChem BioAssay, National Center for Advancing Translational Sciences (NCATS)
